Assay outcomes deposited in PubChem BioAssay by National Center for Advancing Translational Sciences (NCATS).
HEK293 tox: HEK 293 cell cytotoxicity | Potency, µM (doses to about 115 µM), without a hit: at the highest dose activity change, negative = cytotoxicity, actives largely listed as inhibitors | 94,000 tested, 6.6% active | HEK 293 viability, ATP luminescence (CellTiter-Glo), 48-72 h; further: nearly all actives have a fitted effect of over 60% in size
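Cells seeded first (HEK 293, 250 cells/well), then compound added by pintool. Incubation ran 48 or 72 hr at 37 degree Celsius. CellTiter-Glo was added and luminescence imaged after 10 min at room temperature.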
3T3 cytotox: NIH 3T3 cell cytotoxicity; 94,000 tested, 4.3% active; Potency, µM (doses to about 96.7 µM), inactives show at the top dose activity change, negative = cytotoxicity, hits mostly inhibitors; NIH 3T3 viability, CellTiter-Glo ATP luminescence, 48-72 h; further: nearly all actives have a fitted effect of over 55% in size
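Cytotoxicity was measured by CellTiter-Glo ATP luminescence after 48 or 72 h compound exposure at 37 °C. Mouse NIH 3T3 fibroblasts were seeded at 400 cells/well and dosed by 23 nL pin transfer.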
Luciferase inh: Photinus pyralis luciferase inhibition | purified P. pyralis luciferase, luminescence, biochemical | Potency, µM (highest dose often 115 µM), usual class: inhibitors | AID 1347043 | 76,000 tested, 2.5% active; further: nearly all actives have a fitted effect of over 65% in size
Target sequence (P08659 whole entry, looked up): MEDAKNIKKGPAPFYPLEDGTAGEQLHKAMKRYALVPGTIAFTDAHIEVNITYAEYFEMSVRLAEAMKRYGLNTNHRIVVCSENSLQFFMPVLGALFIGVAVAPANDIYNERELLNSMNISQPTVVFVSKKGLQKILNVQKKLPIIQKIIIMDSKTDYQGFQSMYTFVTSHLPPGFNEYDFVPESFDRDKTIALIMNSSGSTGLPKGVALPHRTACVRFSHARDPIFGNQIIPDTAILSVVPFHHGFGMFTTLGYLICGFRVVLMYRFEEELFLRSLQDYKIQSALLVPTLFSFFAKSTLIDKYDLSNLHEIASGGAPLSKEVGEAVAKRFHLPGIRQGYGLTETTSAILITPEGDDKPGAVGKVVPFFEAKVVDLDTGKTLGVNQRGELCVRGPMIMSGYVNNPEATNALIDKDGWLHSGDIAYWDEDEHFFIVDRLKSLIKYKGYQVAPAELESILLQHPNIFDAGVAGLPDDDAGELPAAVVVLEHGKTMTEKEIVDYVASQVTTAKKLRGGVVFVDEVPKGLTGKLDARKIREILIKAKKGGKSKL
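Purified 10nM P. pyralis luciferase with 10uM D-luciferin and 10uM ATP in 50mM Tris acetate pH 7.5, 10mM Mg acetate, 0.01% Tween-20, 0.05% BSA. qHTS titration; luminescence read by CCD imager.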
NPR1 antag: antagonists of human natriuretic peptide receptor Npr1; P16066; HEK293 hNpr1 GloSensor cGMP, ANP-stimulated luminescence; Potency, µM (doses to about 46.3 µM), for inactives: at the highest dose activity change, negative = inhibition, actives largely listed as inhibitors; 76,000 tested, 1.6% active; AID 1347048; calls by dose curve; further: nearly all actives have a fitted effect of over 60% in size
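Compound pre-incubated 30 min at room temperature on GloSensor-loaded HEK293 cells stably carrying hNpr1 and the pGS-40F cGMP biosensor. Stimulation uses hNppA at 0.1 nM final; luminescence is taken at baseline and 20 min post-agonist.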
Numbers without * were called inactive; ! = not active in a repeat; [ ] = another dose, or the depositor's remark. Compounds with a hit are over-represented: about 11% of the library has one in this group of screens. Unless noted, the call rests on the fitted dose curve; in most records, active means well fitted curve in the direction sought with a large enough effect; inconclusive means small, poorly fitted or top-dose-only effect, or another doubt; inactive means no such curve, though single readings can be large; an effect the other way counts as inactive or inconclusive. On the % scale 0 is the no-effect control and ±100 the full control effect; potency means the concentration at half of the fitted maximal effect.

`Cc1nn(-c2ccc(F)cc2)c(Oc2ccccc2F)c1CCC(=O)NCC1CC1` gave HEK293 tox 50µM*, 3T3 cytotox inconclusive, Luciferase inh inactive and NPR1 antag -23%.
Screening O=C1c2cc(N3CCOCC3)nc(-c3ccccc3F)c2CN1CC1CC1 returned HEK293 tox inconclusive, 3T3 cytotox -64%[138 µM], Luciferase inh inactive and NPR1 antag -13%[70.6 µM].
`Cc1ccc(-c2cc(N3CCCN(C(=O)Cc4ccccc4)CC3)n[nH]2)cc1C` gave HEK293 tox inconclusive, 3T3 cytotox 40µM*, Luciferase inh inconclusive and NPR1 antag -13%.
For CS(=O)(=O)c1ccc(CN2C[C@H](O)C[C@H]2c2nc(-c3ccc(F)cc3)no2)cc1 the results were HEK293 tox -25%[172 µM], 3T3 cytotox -12%[138 µM], Luciferase inh 45µM* and NPR1 antag -3%[70.6 µM].
`COc1ccc(CC(=O)N2CCC3(C2)C(=O)N(CCc2ccccc2)c2ccccc23)cc1` (centres undefined) gave HEK293 tox 40µM*!, 3T3 cytotox inconclusive, Luciferase inh inactive and NPR1 antag 0%.
Screening Cc1ccc(NC(=O)c2ccc3c(c2)N(C)C2CCCCN2C3=O)cc1C (centres undefined) returned HEK293 tox inconclusive, 3T3 cytotox inconclusive, Luciferase inh 40µM* and NPR1 antag -3%.
`Cc1noc(C)c1-c1cc(-c2ccccc2O)cn2cncc12` gave HEK293 tox 50µM*, 3T3 cytotox 25µM*, Luciferase inh inactive and NPR1 antag -20%[70.6 µM].
CCCC1CN(Cc2cccc(F)c2)C(=O)c2ccc(C)nc2O1 (centres undefined) was read as HEK293 tox 50µM* and 3T3 cytotox inconclusive.
`C[C@@H](NC(=O)c1cc(-c2ccc(C(F)(F)F)cc2)nc2c1cnn2C)c1ccccc1` gave HEK293 tox 1% and 3T3 cytotox -22%.
Screening O=C1CC2(CCN(C(=O)c3ccc4c(c3)OCO4)CC2)Oc2cc(Cl)ccc21 returned HEK293 tox 45µM*, 3T3 cytotox inconclusive, Luciferase inh inactive and NPR1 antag -8%.
Screening CC(=O)N1CCCC2(C1)CN(C)c1ccc(C(=O)NCCc3ccccc3)cc12 (centres undefined) returned HEK293 tox inconclusive, 3T3 cytotox -2%[138 µM], Luciferase inh inactive and NPR1 antag 7%[70.6 µM].
Screening Cc1ccc(CN2CC[C@H](c3nnc(-c4ccccc4)o3)C2)cc1 returned HEK293 tox inconclusive, 3T3 cytotox inconclusive, Luciferase inh inconclusive and NPR1 antag 1%[70.6 µM].
For O=C(Nc1ccc2c(c1)OCO2)C1CN(S(=O)(=O)c2cccnc2)CC12CCCCC2 (centres undefined) the results were HEK293 tox -30%, 3T3 cytotox -27%, Luciferase inh 40µM* and NPR1 antag -3%.
Screening Cc1ccc(NC(=O)c2nc3sccn3c2-c2ccncc2)cc1 returned HEK293 tox 112µM* and 3T3 cytotox inconclusive.
Screening CN(C)CCNC(=O)c1nc2nc(-c3ccccc3)c(-c3ccccc3F)cc2n1C returned HEK293 tox 50µM*, 3T3 cytotox 35µM*, Luciferase inh inactive and NPR1 antag inconclusive.
Screening CCOC(=O)C1CCN(C(=O)c2cn3cc(-c4ccc(F)cc4)sc3n2)CC1 returned HEK293 tox -20% and 3T3 cytotox -34%.
Screening COc1ncccc1-c1nc(-c2c(C)noc2C)cc2cc(CN(C)C)oc12 returned HEK293 tox -25%[172 µM], 3T3 cytotox inconclusive, Luciferase inh inactive and NPR1 antag -3%[70.6 µM].
Cc1nn(-c2ccccc2)c2c1C(C(C)C)N(C1CCCN(C(=O)C3CC3)C1)C2=O (centres undefined) was read as HEK293 tox 28µM* and 3T3 cytotox inconclusive.
COC(=O)c1ccccc1NC(=O)N1CCC[C@@H](O)[C@H](NC(=O)c2ccc(OCc3c(C)noc3C)cc2)C1 was read as HEK293 tox inconclusive, 3T3 cytotox 40µM*, Luciferase inh inactive and NPR1 antag -4%.
`Cc1[nH]ncc1CNC(=O)CCC[C@H]1NC[C@@H]2C[C@H]1CN(Cc1ccccc1)C2` gave HEK293 tox 8%, 3T3 cytotox inactive, Luciferase inh inactive and NPR1 antag -9%.
`CCOc1ccc(-c2cc3c(=O)n(CCNC(=O)Cc4ccccc4C)ccn3n2)cc1` gave HEK293 tox inconclusive, 3T3 cytotox -15%, Luciferase inh inconclusive and NPR1 antag -24%.
For O=C1N(c2cccc(F)c2)C(c2ccccc2)C12CCN(Cc1cccc(F)c1O)CC2 (centres undefined) the results were HEK293 tox inconclusive and 3T3 cytotox -38%.
Screening O=C1NC(=NC2CCCC2)C2(CCN(Cc3ccncc3)C2)N1c1cccnc1 (centres undefined) returned HEK293 tox -14% and 3T3 cytotox inconclusive.
For Clc1ccccc1C1(c2ccnc(NCc3ccccc3)n2)CCNCC1 the results were HEK293 tox inconclusive, 3T3 cytotox 25µM*, Luciferase inh inactive and NPR1 antag inconclusive.
`COc1ccc(-c2nc3cc(C(=O)NCc4ccccc4F)ccc3o2)cn1` gave HEK293 tox -12% and 3T3 cytotox -10%.
Screening CCCC(=O)N1Cc2ccccc2CC2(CCCCN2CC2CCOCC2)C1 (centres undefined) returned HEK293 tox -10% and 3T3 cytotox inactive.
For COc1ccc(-c2nc3cc(C(=O)N4CCOCC4)ccc3o2)cn1 the results were HEK293 tox 0% and 3T3 cytotox -23%.
For Cc1nn2c(c1-c1cccnc1N1CCOCC1)N(Cc1ccccc1)CCC2 the results were HEK293 tox 63µM*, 3T3 cytotox inconclusive, Luciferase inh inactive and NPR1 antag -27%[70.6 µM].
`CN(C)c1ccc(CNC(=O)C2(c3ccc(NS(C)(=O)=O)cc3)CCCCC2)cc1` gave HEK293 tox inconclusive, 3T3 cytotox -28%, Luciferase inh inactive and NPR1 antag 1%.
`CN(C)CCNC(=O)C(C)(C)Oc1nn(CCOc2ccccc2)c2ccccc12` gave HEK293 tox 89µM*, 3T3 cytotox 25µM*, Luciferase inh inactive and NPR1 antag -15%[70.6 µM].
`COc1ccc(C(=O)N[C@@H]2CN(C(=O)Nc3ccc(F)cc3)CCC[C@H]2O)cc1` gave HEK293 tox inconclusive, 3T3 cytotox 100µM*, Luciferase inh inconclusive and NPR1 antag -15%[70.6 µM].
CCNC(=O)CN1CCN(c2nccc(C3CCCC3)n2)CC1 was read as HEK293 tox -9%, 3T3 cytotox -3%, Luciferase inh inactive and NPR1 antag 3%.
Cn1cc(-c2cnc3[nH]cc(CC(=O)Nc4cccnc4)c3c2)cn1 was read as HEK293 tox -21%[172 µM], 3T3 cytotox inconclusive, Luciferase inh inactive and NPR1 antag 1%[70.6 µM].
`CCNC(=O)O[C@H]1C(=O)N(C)C2(CCN(C(=O)C(C)C)CC2)[C@@H]1C(=O)NC` gave HEK293 tox -9% and 3T3 cytotox inconclusive.
For Cc1noc2c(NCCc3ccccn3)cc(-c3ccccc3)nc12 the results were HEK293 tox inconclusive, 3T3 cytotox inconclusive, Luciferase inh inactive and NPR1 antag -2%[70.6 µM].
Screening O=C(Nc1ccc2c(N3CCCCC3)ncnc2c1)c1ccc(F)cc1F returned HEK293 tox 16µM*, 3T3 cytotox 22µM*, Luciferase inh inconclusive and NPR1 antag 3%.
`Cc1nc2c(c(-c3ccc(Cl)cc3)n1)CCN(C(=O)Nc1ccc(Cl)cc1)CC2` gave HEK293 tox inconclusive, 3T3 cytotox inconclusive, Luciferase inh inconclusive and NPR1 antag -24%.
